Laboratory results published in PubChem BioAssay (EPA / NIEHS).
Values joined by “and” are separate entries in the source; they are usually repeats but may differ in a detail not shown here. Equal entries are not always repeated. Some structures have more than one record in an assay (separate samples or runs), and their calls can disagree. Active and inactive are the calls of the source. The calls were made as follows: active = hit-call score of the fitted dose curve at least 0.9, where 1 is the maximum; inactive = score below 0.9.

Assays:
Conditions in all cases: primary human HUVEC with PBMC; actives raise or lower the signal
[1] = read-out: Interleukin-1 alpha (IL1a), IL1A (gene 3552); assay: BSK_LPS_IL1a: BioMAP Diversity Plus: LPS Assay for Interleukin-1 alpha (IL1a) Biomarker Activity (AID 2283080)
Procedure, shortened: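 HUVEC/PBMC co-culture, LPS system; 24 h after dosing; IL-1a by ELISA; gain or loss of signal fitted bidirectionally vs DMSO baseline.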

[2] = read-out: Monocyte Chemoattractant Protein-1 (MCP1), CCL2 (gene 6347); assay: BSK_LPS_MCP1: BioMAP Diversity Plus: LPS Assay for Monocyte Chemoattractant Protein-1 (MCP1) Biomarker Activity (AID 2283081);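 as to AC50: secreted MCP-1 protein quantified by ELISA in culture supernatant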
Procedure, shortened: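 ELISA read-out of MCP-1 after 24 h chemical dosing of a human umbilical vein endothelial cell/peripheral blood mononuclear cell co-culture stimulated with LPS. Gain or loss of signal fitted relative to DMSO controls.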

[3] = BSK_LPS_PGE2: BioMAP Diversity Plus: LPS Assay for Prostaglandin E2 (PGE2) Biomarker Activity (AID 2283082);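 as to AC50: secreted prostaglandin E2 measured by ELISA in LPS-stimulated co-culture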
Procedure, shortened: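 ELISA read-out of PGE2 from human umbilical vein endothelial cells co-cultured with peripheral blood mononuclear cells under LPS, 24 h post-dose. Gain or loss of signal scored relative to DMSO baseline.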

[4] = read-out: Macrophage colony-stimulating factor (MCSF), CSF1 (gene 1435); assay: BSK_LPS_MCSF: BioMAP Diversity Plus: LPS Assay for Macrophage colony-stimulating factor (MCSF) Biomarker Activity (AID 2283083)
Procedure, shortened: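 HUVEC + PBMC co-culture (human primary), 24 h post-dose; M-CSF by ELISA; gain/loss of signal fitted bidirectionally vs DMSO baseline.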

[5] = read-out: Vascular cell adhesion molecule 1 (VCAM1), VCAM1 (gene 7412); assay: BSK_LPS_VCAM1: BioMAP Diversity Plus: LPS Assay for Vascular cell adhesion molecule 1 (VCAM1) Biomarker Activity (AID 2283086)
Procedure, shortened: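 ELISA read-out of VCAM-1 at 24 h post-dosing in an LPS-driven HUVEC/PBMC primary human co-culture; gain or loss of signal fitted bidirectionally against DMSO baseline. Cytotoxicity tracked in parallel cultures by SRB total-protein staining.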

CD38, CD38 (gene 952) = assay: BSK_SAg_CD38: BioMAP Diversity Plus: SAg Assay for CD38 Biomarker Activity (AID 2283087)
Procedure, shortened: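 Measures CD38 on a human endothelial/PBMC co-culture driven by SEB and TSST-1, 24 h after compound exposure, using ELISA with fluorescence detection; DMSO defines baseline for bidirectional curve fitting.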

CD40, CD40 (gene 958) = assay: BSK_SAg_CD40: BioMAP Diversity Plus: SAg Assay for CD40 Biomarker Activity (AID 2283088)
Procedure, shortened: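 HUVEC/PBMC co-culture, 24 h post-dose; CD40 by ELISA, fluorescence intensity; bidirectional fit vs DMSO negative control.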

CD69, CD69 (gene 969) = assay: BSK_SAg_CD69: BioMAP Diversity Plus: SAg Assay for CD69 Biomarker Activity (AID 2283089);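 as to AC50: cell surface CD69 protein quantified by ELISA with fluorescence detection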
Procedure, shortened: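 Primary human vascular co-culture (umbilical vein endothelium with peripheral blood mononuclear cells) exposed to test chemical for 24 h. CD69 levels quantified by fluorescence ELISA; DMSO served as negative control for bidirectional fitting.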

[6] = read-out: Tissue Factor, F3 (gene 2152); assay: BSK_LPS_TissueFactor: BioMAP Diversity Plus: LPS Assay for Tissue Factor Biomarker Activity (AID 2283084)
Procedure, shortened: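 HUVEC/PBMC co-culture, LPS-activated; CD142 ELISA read 24 h post-dose; bidirectional curve fit vs DMSO negative control.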

[7] = read-out: Tumor necrosis factor (Homo sapiens) (UniProt P01375); assay: BSK_LPS_TNFa: BioMAP Diversity Plus: LPS Assay for Tumour Necrosis Factor alpha (TNFa) Biomarker Activity (AID 2283085);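 as to AC50: TNFa protein level quantified by ELISA in the co-culture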
Procedure, shortened: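 HUVEC/PBMC co-culture, LPS-stimulated; 24 h post-dose; TNFa by ELISA; gain or loss of signal fitted bidirectionally vs DMSO baseline.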

Measured: AC50

Tumor necrosis factor (Homo sapiens), sequence (P01375 whole entry, looked up): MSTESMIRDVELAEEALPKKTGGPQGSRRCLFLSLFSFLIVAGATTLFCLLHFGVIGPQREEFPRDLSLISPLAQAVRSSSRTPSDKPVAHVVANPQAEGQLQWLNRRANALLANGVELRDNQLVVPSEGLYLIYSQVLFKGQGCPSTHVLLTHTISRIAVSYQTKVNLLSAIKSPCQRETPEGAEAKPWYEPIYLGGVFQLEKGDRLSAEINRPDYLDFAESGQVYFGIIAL

O=C(O)CCC(F)(F)C(F)(F)C(F)(F)C(F)(F)C(F)(F)C(F)(F)C(F)(F)F
not listed: [6] | [7]
inactive: all other assays above

Brc1nc2ccccc2s1
not listed: [1] | [7]
inactive: all other assays above

CCN(CC)c1ccc2c(c1)Oc1cc(N(CC)CC)ccc1C21OC(=O)c2ccccc21
not listed: [6]
inactive: all other assays above

CCOC(C=C(C)CCC=C(C)C)OCC
active: [1] 32.9 µM | [2] 20 µM | [4] 33.1 µM | [5] 31.7 µM | CD40, CD40 (gene 958) 3.97 µM
inactive: [3] | CD38, CD38 (gene 952) | CD69, CD69 (gene 969)

NC(=O)C(F)(F)C(F)(F)C(F)(F)C(F)(F)C(F)(F)C(F)(F)C(F)(F)F
not listed: [6]
inactive: all other assays above

Cc1cnccn1
not listed: [6]
inactive: all other assays above

Cc1cc(O)c(C(C)(C)C)cc1C(C)(C)C
inactive: [3]
active: [1] 5.31 µM | [2] 9.04 µM | [4] 5.29 µM | [7] 9.79 µM | [5] 5.9 µM | CD38, CD38 (gene 952) 10.1 µM | CD40, CD40 (gene 958) 5.09 µM | CD69, CD69 (gene 969) 5.18 µM

CN(C(=O)C(F)(F)C(F)(F)C(F)(F)F)[Si](C)(C)C
not listed: [6]
inactive: all other assays above

CCN(CC)c1ccc(C=O)cc1
not listed: [6] | [7]
inactive: all other assays above

NCC(F)(F)C(F)(F)C(F)(F)C(F)(F)C(F)(F)C(F)(F)C(F)(F)C(F)(F)F
not listed: [6]
inactive: all other assays above

OCC(O)CC(F)(F)C(F)(F)C(F)(F)C(F)(F)F (stereo not drawn)
not listed: [6]
inactive: all other assays above

NC(O)(C(F)(F)F)C(F)(F)F
not listed: [6]
inactive: all other assays above

OCC(F)(F)C(F)(F)C(F)(F)C(F)(F)C(F)(F)C(F)(F)C(F)(F)C(F)(F)CO
inactive: [1] | [2] | [3] | [4] | [5] | CD38, CD38 (gene 952) | CD40, CD40 (gene 958) | CD69, CD69 (gene 969)
active: CD69, CD69 (gene 969) 5.61 µM

O=C(Cl)C(F)(F)C(F)(F)C(F)(F)C(F)(F)C(F)(F)C(F)(F)F
not listed: [6] | [7]
inactive: all other assays above

O=C(F)C1(F)C(F)(F)C(F)(F)C(F)(F)C(F)(F)C1(F)F
not listed: [6] | [7]
inactive: all other assays above

Nc1cc([N+](=O)[O-])cc(Cl)c1O
not listed: [6]
inactive: all other assays above

FC(F)(F)C(F)(F)C(F)(F)C(F)(F)C(F)(F)C(F)(F)C(F)(F)CCI
not listed: [6] | [7]
inactive: all other assays above

CCOC(=O)CC(=O)C(F)(F)C(F)(F)F
not listed: [6] | [7]
inactive: all other assays above

NC(=O)C(F)(F)C(F)(F)C(F)(F)F
not listed: [6] | [7]
inactive: all other assays above

O=S(=O)(O)CCC(F)(F)C(F)(F)C(F)(F)C(F)(F)F
not listed: [6] | [7]
inactive: all other assays above

Cc1cc(C)c(O)c(C(C)(C)C)c1
inactive: [3] | [7]
active: [1] 32.7 µM | [2] 36.7 µM | [4] 34.4 µM | [5] 31.3 µM | CD38, CD38 (gene 952) 32.5 µM | CD40, CD40 (gene 958) 30.5 µM | CD69, CD69 (gene 969) 31.5 µM

O=C(O)C(F)(F)C(F)(F)C(F)(F)OC(F)(F)F
not listed: [6] | [7]
inactive: all other assays above

O=S(=O)(Cl)C(F)(F)C(F)(F)C(F)(F)C(F)(F)C(F)(F)C(F)(F)C(F)(F)C(F)(F)F
active: [3] 46.8 µM and 42.8 µM | CD69, CD69 (gene 969) 15 µM
inactive: [1] | [2] | [4] | [7] | [5] | CD38, CD38 (gene 952) | CD40, CD40 (gene 958) | CD69, CD69 (gene 969)

O=C(O)C(F)(F)OC(F)(F)C(F)(F)OC(F)(F)C(F)(F)OC(F)(F)F
not listed: [6] | [7]
inactive: all other assays above

CCN=C1C=CC(=C(c2ccc(N(CC)CC)cc2)c2ccc(N(CC)CC)cc2)c2ccccc21
active: [1] 2.54 µM and 1.43 µM | [2] 261 nM and 1.13 µM | [3] 3.95 µM and 2.66 µM | [4] 1.72 µM and 1.53 µM | [5] 1.42 µM and 1.55 µM | CD38, CD38 (gene 952) 713 nM and 470 nM | CD40, CD40 (gene 958) 1.69 µM and 1.51 µM | CD69, CD69 (gene 969) 1.34 µM and 765 nM

CC(C)CCCC(C)CCO (stereo not drawn)
not listed: [6]
inactive: all other assays above

O=C(O)C(F)(F)C(F)(F)C(F)(F)C(F)(F)C(F)(F)C(F)(F)C(F)F
not listed: [6]
inactive: all other assays above

O=C(O)C(F)(F)C(F)(F)C(F)(F)C(=O)O
not listed: [6]
inactive: all other assays above

C=CC(=O)OCCC(F)(F)C(F)(F)C(F)(F)C(F)(F)F
inactive: [1] | [2] | [3] | [4]
active: [5] 32.7 µM and 15.7 µM | CD38, CD38 (gene 952) 47.8 µM and 30 µM | CD40, CD40 (gene 958) 30 µM | CD69, CD69 (gene 969) 28 µM and 30.9 µM

O=C1C=CC(=O)N1c1ccc(Cc2ccc(N3C(=O)C=CC3=O)cc2)cc1
active: [1] 8.38 µM | [2] 14.9 µM | [3] 5.34 µM | [4] 10 µM | [7] 8.82 µM | [5] 11.1 µM | CD38, CD38 (gene 952) 5.71 µM | CD40, CD40 (gene 958) 12.1 µM | CD69, CD69 (gene 969) 6.1 µM

C[Si](Cl)(Cl)CCC(F)(F)C(F)(F)C(F)(F)C(F)(F)C(F)(F)C(F)(F)F
not listed: [6]
inactive: all other assays above

O=C(Cl)C(F)(F)C(F)(F)C(F)(F)C(F)(F)C(F)(F)C(F)(F)C(F)(F)F
not listed: [6] | [7]
inactive: all other assays above

CC(C)(C)c1cc(CCC(=O)NCCCCCCNC(=O)CCc2cc(C(C)(C)C)c(O)c(C(C)(C)C)c2)cc(C(C)(C)C)c1O
not listed: [6]
inactive: all other assays above
